This note sets out measurements from ChEMBL document CHEMBL2218924, “A broad activity screen in support of a chemogenomic map for kinase signalling research and drug discovery” (Biochem J, 2013).

In test [1] the target is Mast/stem cell growth factor receptor Kit (Homo sapiens) (UniProt P10721). Particulars: at 1 µM.
Test [2] shares this target. The conditions noted are these: at 10 µM.
The target in test [3] is Proto-oncogene tyrosine-protein kinase Src (Homo sapiens) (UniProt P12931). The conditions noted are these: at 1 µM.
Test [4] has the same target. The conditions noted are these: at 10 µM.
For test [5], the target named is T1, Eukaryotic elongation factor 2 kinase (Homo sapiens) (UniProt O00418).
T1 sequence (whole entry): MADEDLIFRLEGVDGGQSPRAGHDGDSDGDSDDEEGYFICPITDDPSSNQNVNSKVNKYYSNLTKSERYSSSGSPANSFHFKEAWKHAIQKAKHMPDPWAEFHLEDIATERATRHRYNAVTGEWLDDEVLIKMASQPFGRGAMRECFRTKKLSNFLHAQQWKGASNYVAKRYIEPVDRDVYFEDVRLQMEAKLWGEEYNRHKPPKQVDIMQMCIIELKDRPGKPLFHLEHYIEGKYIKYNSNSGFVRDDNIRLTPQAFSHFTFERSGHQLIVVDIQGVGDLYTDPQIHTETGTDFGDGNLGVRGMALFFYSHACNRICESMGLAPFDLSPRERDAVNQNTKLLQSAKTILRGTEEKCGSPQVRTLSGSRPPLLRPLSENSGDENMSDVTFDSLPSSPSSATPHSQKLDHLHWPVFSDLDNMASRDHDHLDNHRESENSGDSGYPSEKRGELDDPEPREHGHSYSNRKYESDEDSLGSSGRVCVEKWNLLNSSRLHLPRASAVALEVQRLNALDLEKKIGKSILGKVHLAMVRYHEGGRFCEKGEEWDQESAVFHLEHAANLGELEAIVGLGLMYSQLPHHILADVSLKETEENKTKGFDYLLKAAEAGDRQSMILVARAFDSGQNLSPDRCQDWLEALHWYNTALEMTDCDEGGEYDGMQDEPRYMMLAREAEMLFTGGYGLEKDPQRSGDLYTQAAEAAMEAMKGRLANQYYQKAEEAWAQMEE
The conditions noted are these: at 1 µM.

For test [6], the target named is T1, Eukaryotic elongation factor 2 kinase (Homo sapiens). The conditions noted are these: at 10 µM.
The target in test [7] is Serine/threonine-protein kinase mTOR (Homo sapiens) (UniProt P42345). The conditions noted are these: at 1 µM.
Test [8] has the same target. The conditions noted are these: at 10 µM.
For test [9] the target is unchanged. Particulars: at 1 µM. This is another data set of the same source.
Test [10] has the same target. The conditions noted are these: at 10 µM. The source holds these as a separate data set.
Test [11] addresses Ribosomal protein S6 kinase beta-1 (Homo sapiens) (UniProt P23443). Particulars: at 1 µM.
For test [12] the target is unchanged. Particulars: at 10 µM.
The target in test [13] is Serine/threonine-protein kinase Nek6 (Homo sapiens) (UniProt Q9HC98). Particulars: at 1 µM.
Test [14] has the same target. Particulars: at 10 µM.
The target of test [15] is Serine/threonine-protein kinase Nek7 (Homo sapiens) (UniProt Q8TDX7). The conditions noted are these: at 1 µM.
Test [16] shares this target. Particulars: at 10 µM.
Test [17] addresses T2, Serine/threonine-protein kinase NLK (Homo sapiens) (UniProt Q9UBE8).
T2 sequence (whole entry): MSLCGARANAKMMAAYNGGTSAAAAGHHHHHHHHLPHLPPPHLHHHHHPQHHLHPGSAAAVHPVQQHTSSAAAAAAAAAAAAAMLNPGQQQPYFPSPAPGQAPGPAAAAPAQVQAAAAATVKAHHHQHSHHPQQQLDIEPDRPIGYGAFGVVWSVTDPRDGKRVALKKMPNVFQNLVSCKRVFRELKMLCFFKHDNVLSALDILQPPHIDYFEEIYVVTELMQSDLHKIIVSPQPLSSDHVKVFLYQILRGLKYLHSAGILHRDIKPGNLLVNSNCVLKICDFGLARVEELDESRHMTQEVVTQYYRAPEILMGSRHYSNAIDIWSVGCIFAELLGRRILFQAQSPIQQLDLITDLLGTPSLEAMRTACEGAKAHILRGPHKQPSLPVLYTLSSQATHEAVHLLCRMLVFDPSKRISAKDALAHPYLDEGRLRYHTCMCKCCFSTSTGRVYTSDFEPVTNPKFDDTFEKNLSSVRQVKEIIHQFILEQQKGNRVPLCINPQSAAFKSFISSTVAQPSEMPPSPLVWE
Particulars: at 1 µM.

Test [18] concerns the target T2, Serine/threonine-protein kinase NLK (Homo sapiens). The conditions noted are these: at 10 µM.
Test [19] deals with Serine/threonine-protein kinase PAK 2 (Homo sapiens) (UniProt Q13177). The conditions noted are these: at 1 µM.
For test [20] the target is unchanged. The conditions noted are these: at 10 µM.

Sequence of Serine/threonine-protein kinase Nek6 (Homo sapiens) (Q9HC98 whole entry): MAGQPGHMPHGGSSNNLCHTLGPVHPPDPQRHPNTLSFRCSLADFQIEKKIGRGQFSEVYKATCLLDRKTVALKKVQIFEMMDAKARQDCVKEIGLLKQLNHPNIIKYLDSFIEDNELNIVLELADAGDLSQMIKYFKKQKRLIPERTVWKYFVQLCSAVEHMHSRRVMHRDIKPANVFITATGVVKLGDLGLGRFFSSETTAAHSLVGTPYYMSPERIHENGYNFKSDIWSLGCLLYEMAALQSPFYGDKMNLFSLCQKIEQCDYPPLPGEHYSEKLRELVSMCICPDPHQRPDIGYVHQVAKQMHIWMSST
Sequence of Serine/threonine-protein kinase PAK 2 (Homo sapiens) (Q13177 whole entry): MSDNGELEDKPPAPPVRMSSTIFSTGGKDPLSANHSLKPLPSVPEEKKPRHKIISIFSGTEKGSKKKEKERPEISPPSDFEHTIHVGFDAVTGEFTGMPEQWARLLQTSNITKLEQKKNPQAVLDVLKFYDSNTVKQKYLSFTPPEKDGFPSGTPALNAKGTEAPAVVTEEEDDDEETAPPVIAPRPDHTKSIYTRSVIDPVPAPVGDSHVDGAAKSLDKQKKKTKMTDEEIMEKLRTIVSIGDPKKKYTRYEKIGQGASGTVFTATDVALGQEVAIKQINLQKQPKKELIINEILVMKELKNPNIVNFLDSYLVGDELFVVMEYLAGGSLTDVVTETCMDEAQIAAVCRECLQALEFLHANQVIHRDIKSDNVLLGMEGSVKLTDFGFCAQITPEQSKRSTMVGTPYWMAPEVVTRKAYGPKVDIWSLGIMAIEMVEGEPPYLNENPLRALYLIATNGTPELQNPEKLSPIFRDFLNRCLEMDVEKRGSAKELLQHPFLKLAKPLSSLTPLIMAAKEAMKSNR
Sequence of Proto-oncogene tyrosine-protein kinase Src (Homo sapiens) (P12931 2-536 limits assumed): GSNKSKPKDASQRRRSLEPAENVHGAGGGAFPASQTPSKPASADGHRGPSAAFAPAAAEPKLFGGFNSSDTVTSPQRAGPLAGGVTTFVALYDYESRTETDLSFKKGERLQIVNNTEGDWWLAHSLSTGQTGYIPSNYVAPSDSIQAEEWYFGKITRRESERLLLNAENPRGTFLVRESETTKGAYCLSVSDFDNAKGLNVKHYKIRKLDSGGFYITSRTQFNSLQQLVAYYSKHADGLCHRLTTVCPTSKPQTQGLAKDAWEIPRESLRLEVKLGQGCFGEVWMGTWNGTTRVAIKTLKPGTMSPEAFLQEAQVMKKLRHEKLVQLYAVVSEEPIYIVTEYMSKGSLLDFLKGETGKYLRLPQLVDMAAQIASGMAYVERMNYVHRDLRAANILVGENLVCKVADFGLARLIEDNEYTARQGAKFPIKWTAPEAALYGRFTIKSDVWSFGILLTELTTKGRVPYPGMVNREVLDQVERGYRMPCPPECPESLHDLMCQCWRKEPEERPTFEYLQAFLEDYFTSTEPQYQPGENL
Sequence of Mast/stem cell growth factor receptor Kit (Homo sapiens) (P10721 whole entry): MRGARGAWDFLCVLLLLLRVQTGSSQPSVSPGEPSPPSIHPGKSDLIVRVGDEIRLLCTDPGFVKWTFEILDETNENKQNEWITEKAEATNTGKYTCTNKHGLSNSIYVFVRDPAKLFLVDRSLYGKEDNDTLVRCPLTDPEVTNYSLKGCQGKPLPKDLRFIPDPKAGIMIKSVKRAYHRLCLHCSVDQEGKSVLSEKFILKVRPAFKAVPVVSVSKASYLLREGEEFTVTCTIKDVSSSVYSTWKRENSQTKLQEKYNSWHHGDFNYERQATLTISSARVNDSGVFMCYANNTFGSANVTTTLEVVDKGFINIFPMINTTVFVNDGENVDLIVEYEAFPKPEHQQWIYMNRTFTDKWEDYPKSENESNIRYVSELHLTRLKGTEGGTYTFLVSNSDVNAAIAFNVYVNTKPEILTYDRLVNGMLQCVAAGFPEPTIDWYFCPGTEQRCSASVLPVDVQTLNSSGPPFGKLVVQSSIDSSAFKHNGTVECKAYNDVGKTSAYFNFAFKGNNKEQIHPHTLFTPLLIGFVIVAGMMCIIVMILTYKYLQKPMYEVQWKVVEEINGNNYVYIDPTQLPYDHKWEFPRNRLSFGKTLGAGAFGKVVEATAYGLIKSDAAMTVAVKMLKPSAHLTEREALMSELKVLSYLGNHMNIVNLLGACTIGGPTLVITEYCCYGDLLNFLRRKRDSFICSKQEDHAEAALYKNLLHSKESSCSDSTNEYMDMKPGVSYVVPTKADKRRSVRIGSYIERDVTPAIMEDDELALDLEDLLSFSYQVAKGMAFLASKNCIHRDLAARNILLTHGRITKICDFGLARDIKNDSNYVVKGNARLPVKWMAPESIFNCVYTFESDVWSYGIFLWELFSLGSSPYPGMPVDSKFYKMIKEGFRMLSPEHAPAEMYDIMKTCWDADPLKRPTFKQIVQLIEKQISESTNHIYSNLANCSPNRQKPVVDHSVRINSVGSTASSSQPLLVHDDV
Sequence of Serine/threonine-protein kinase Nek7 (Homo sapiens) (Q8TDX7 whole entry, looked up): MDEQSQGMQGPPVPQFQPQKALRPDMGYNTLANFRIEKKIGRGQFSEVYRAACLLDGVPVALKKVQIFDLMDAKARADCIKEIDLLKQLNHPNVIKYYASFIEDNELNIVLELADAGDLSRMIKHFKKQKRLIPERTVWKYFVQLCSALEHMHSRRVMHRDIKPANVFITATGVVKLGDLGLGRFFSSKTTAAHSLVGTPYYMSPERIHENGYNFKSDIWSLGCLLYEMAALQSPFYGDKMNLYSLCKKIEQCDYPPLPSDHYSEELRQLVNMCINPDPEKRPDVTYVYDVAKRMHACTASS
Sequence of Ribosomal protein S6 kinase beta-1 (Homo sapiens) (P23443 whole entry, looked up): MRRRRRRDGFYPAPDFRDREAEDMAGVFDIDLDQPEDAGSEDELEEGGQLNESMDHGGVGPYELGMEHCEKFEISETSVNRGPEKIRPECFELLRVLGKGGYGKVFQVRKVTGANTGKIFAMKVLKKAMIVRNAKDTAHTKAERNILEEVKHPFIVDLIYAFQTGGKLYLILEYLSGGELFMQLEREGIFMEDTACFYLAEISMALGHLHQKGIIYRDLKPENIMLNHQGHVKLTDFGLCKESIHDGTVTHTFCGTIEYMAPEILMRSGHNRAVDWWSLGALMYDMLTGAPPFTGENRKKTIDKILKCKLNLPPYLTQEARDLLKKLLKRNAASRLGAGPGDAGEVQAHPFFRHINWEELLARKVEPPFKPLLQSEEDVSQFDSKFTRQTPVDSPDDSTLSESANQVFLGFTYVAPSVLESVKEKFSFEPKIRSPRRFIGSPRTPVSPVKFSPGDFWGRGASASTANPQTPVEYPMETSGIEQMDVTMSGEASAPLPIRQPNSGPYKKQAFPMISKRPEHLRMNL

With `COc1cc2ncnc(Nc3ccc(Oc4ccccc4)cc3)c2cc1OC`, the residual activity was 109% in [1]; 60% in test [2]; 36% in [3]; 24% in test [4]; 92% (inactive) in test [5]; 132% in test [6]. The residual activity in [7] is 90%; in test [8], 95%; in test [9], 80%; in test [10] it was 95%; in [11] it was 92%; in test [12], 88%. The residual activity was 97% (inactive) in test [13]; 118% in test [14]; 97% (inactive) in test [15]; 112% (inactive) in test [16]; 96% in test [17]; 82% in test [18]. Also, the residual activity in test [19] came to 98%; in test [20], 87%.

Turning to `O=C(Nc1cccc(Nc2cc(Nc3cccc(C(F)(F)F)c3)ncn2)c1)C1CC1`, the residual activity in test [1] turned out to be 106%; in test [2], 100%; in test [3] it was 110%; in test [4], 64%; in [7] it was 105%; in test [8] it was 105%. The residual activity is 104% in [9]; 102% in [10]; 92% in test [11]; 110% in [12]; 99% (inactive) in test [13]; 126% in test [14]. The residual activity in test [15] is 95% (inactive); in test [16], 93% (inactive); in test [17] it was 63%; in [18] it was 27%; in test [19], 116%; in test [20], 83%.

For `O=C1NC(=O)/C(=C\c2ccc3nccnc3c2)S1`, the residual activity is 106% in test [1]; 102% in [2]; 86% in test [3]; 103% in [4]; 99% (inactive) in [5]; 91% in [6]. For the same compound, the residual activity in test [7] worked out at 46%; in test [8] it was 51%; in test [9], 90%; in test [10] it was 36%; in test [11], 68%; in test [12] it was 50%. The residual activity was 91% (inactive) in test [13]; 96% in test [14]; 100% (inactive) in test [15]; 106% (inactive) in test [16]; 89% in test [17]; 55% in test [18]. Further, the results for the residual activity in [19] and in test [20] were 102% and 75%, respectively.

As for `Oc1ccc(-c2nc(-c3ccc(F)cc3)c(-c3ccncc3)[nH]2)cc1`, the residual activity in test [1] was found to be 122%; in test [2], 107%; in test [3], 108%; in test [4] it was 45%; in [7], 98%; in test [8], 90%. Further, the residual activity in test [9] was 123%; in test [10], 90%; in [11], 72%; in test [12], 25%; in [13], 105% (inactive); in test [14] it was 110%. Besides, the residual activity in [15] is 114% (inactive); in test [16], 103% (inactive); in test [17] it was 49%; in test [18] it was 13%; in [19], 95%; in test [20], 85%.

As for `CO[C@@H]1[C@H](N(C)C(=O)c2ccccc2)C[C@H]2O[C@]1(C)n1c3ccccc3c3c4c(c5c6ccccc6n2c5c31)C(=O)NC4`, the residual activity in [1] stood at 65%; in test [2] it was 39%; in test [3] it was 40%; in [4], 24%; in [7], 95%; in test [8], 103%. The residual activity was 107% in test [9]; 83% in test [10]; 4% in test [11]; 1% in test [12]; 93% (inactive) in [13]; 92% in [14]. Besides, the residual activity is 91% (inactive) in [15]; 82% (inactive) in test [16]; 90% in test [17]; 73% in [18]; 72% in [19]; 50% in test [20].

Consider `O=C(O)c1ccc2c3c1cccc3c(=O)n1c3ccccc3nc21`, for which the residual activity in test [1] is 122%; in test [2], 119%; in test [3], 120%; in [4], 95%; in test [7], 105%; in [8], 59%. In addition, the residual activity is 98% in test [9]; 39% in [10]; 89% in test [11]; 46% in test [12]; 109% (inactive) in [13]; 101% in [14]. The residual activity in test [15] is 114% (inactive); in test [16], 108% (inactive); in [17], 107%; in test [18], 72%; in [19] it was 101%; in test [20], 95%.

Regarding `C[C@@H](N)[C@H]1CC[C@H](C(=O)Nc2ccncc2)CC1`, the residual activity in test [1] is 107%; in test [2], 106%; in test [3] it was 100%; in [4], 103%; in test [5], 96% (inactive); in test [7], 105%. Also, the residual activity in test [8] was 99%; in [9], 109%; in test [10], 117%; in test [11] it was 101%; in [12], 71%; in test [13], 106% (inactive). The residual activity in test [14] is 107%; in test [15], 111% (inactive); in test [16], 112% (inactive); in test [17] it was 100%; in [18], 101%; in [19] it was 106%. Moreover, in test [20], the residual activity is 104%.

As a reminder, the residual activity is the signal under treatment as a percentage of the control signal.
